Values without a mark were called inactive. Results filed as inconclusive are left out. Where a call stands in place of a potency, no number is given. Calls of active or inactive are those of the source. Unless noted, calls come from the whole dose curve; as a rule, active = well fitted curve in the direction sought with a large enough effect in the repeat runs; inconclusive = weak or mixed curves; inactive = no such curve, though single readings can be large; an effect the other way counts as inactive or inconclusive.
Experiments:
[1] = qHTS assay for small molecules that induce genotoxicity in human embryonic kidney cells expressing luciferase-tagged ATAD5 (AID 651632); note: nearly all actives have a fitted effect of over 15% in size
Procedure, shortened: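 Reporter cells (HEK293T) express luciferase-tagged ATAD5, a protein that accumulates after DNA damage. Treat 16 hr at 37C/5% CO2, add Amplite, wait 30 min at RT, and read luminescence.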

[2] = qHTS assay for small molecule agonists of the p53 signaling pathway - cell viability (AID 651633; calls by dose curve;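 note: p53RE-bla HCT reporter cells with a stable beta-lactamase p53 reporter; series mostly up to about 83 µM; nearly all actives have a fitted effect of over 30% in size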)
Procedure, shortened: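 p53RE-bla cells, seeded at 4,000 per well and rested 5 h at 37 C/5% CO2, received compounds in DMSO for 16 h at 37 C. CellTiter-Glo was then added, and luminescence was read after 30 min at room temperature to gauge cytotoxicity.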

[3] = qHTS assay for small molecules that induce genotoxicity in human embryonic kidney cells expressing luciferase-tagged ATAD5 - cell viability (AID 651634; calls by dose curve; note: nearly all actives have a fitted effect of over 25% in size; note: potency is the fitted concentration of half-maximal effect)
Procedure, shortened: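 Seeding of 2,000 HEK293T ATAD5-luciferase cells per well preceded pin-tool compound transfer. Plates sat 15.5 hr at 37C under 5% CO2, then fluorescence was read after 30 min with CellTiter-Fluor.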

[4] = qHTS assay for small molecule disruptors of the mitochondrial membrane potential - cell viability (AID 720634; calls by dose curve;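 note: human HepG2 liver cancer cells; series mostly up to about 83 µM; nearly all actives have a fitted effect of over 20% in size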)
Procedure, shortened: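 Measuring cytotoxicity alongside mitochondrial potential, the screen quantified ATP by luminescence in HepG2 cells after 1 hr compound incubation and a 30 min room-temperature CellTiter-Glo step.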

[5] = qHTS assay to test for compound auto fluorescence at 590 nm (red) in HepG2 cells (AID 720674)
Procedure, shortened: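 Compound auto-fluorescence is scored relative to Rose Bengal sodium, measured at 540/590 nm in live HepG2 cultures after 1 hr compound contact (37 C, 5% CO2).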

[6] = qHTS assay to test for compound auto fluorescence at 535 nm (green) in HepG2 cells (AID 720675)
[7] = qHTS assay to test for compound auto fluorescence at 460 nm (blue) in HEK293 cells (AID 720678)
Procedure, shortened: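 Blue-channel (Ex/Em 405/460 nm) intensity measured in HEK293 cultures after overnight compound exposure at 37C; signal expressed relative to triamterene. Cells plated 2,000 per well in 10% dialyzed FBS medium and allowed 4-5 hr to attach.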

[8] = qHTS assay to test for compound auto fluorescence at 590 nm (red) in HEK293 cells (AID 720679)
Procedure, shortened: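 Red-channel autofluorescence (Ex/Em 540/590 nm; Rose Bengal sodium reference) was measured after overnight 37C, 5% CO2 exposure of attached HEK293 cells, 2,000 per well in medium with 10% dialyzed FBS.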

[9] = qHTS assay to test for compound auto fluorescence at 535 nm (green) in HEK293 cells (AID 720680)
[10] = qHTS assay to test for compound auto fluorescence at 535 nm (green) in HEK293 cell free culture (AID 720682)
Procedure, shortened: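 Using fluorescein as calibrant, autofluorescence was quantified at 485/535 nm in cell-free DMEM containing 10% FBS after pintool addition of compound or vehicle.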

[11] = qHTS assay to test for compound auto fluorescence at 590 nm (red) in HEK293 cell free culture (AID 720683)
Procedure, shortened: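 Tox21 10K library compounds were pinned into cell-free DMEM with 10% FBS and fluorescence was read at excitation 540 nm. Activity is expressed as Rose Bengal sodium equivalency.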

[12] = qHTS assay to test for compound auto fluorescence at 590 nm (red) in HepG2 cell free culture (AID 720684)
Procedure, shortened: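 Measured in medium alone (MEM containing 10% FBS) following pintool addition of compound; emission at 590 nm with 540 nm excitation, referenced to Rose Bengal sodium.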

[13] = qHTS assay to test for compound auto fluorescence at 460 nm (blue) in HepG2 cell free culture (AID 720685)
Procedure, shortened: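 Compound (23 nL) or DMSO pinned into cell-free MEM with 10% FBS; blue fluorescence read at 405/460 nm excitation/emission, expressed as auto-fluorescence equivalency to triamterene.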

[14] = qHTS assay to test for compound auto fluorescence at 535 nm (green) in HepG2 cell free culture (AID 720686)
[15] = qHTS assay to test for compound auto fluorescence at 460 nm (blue) in HepG2 cells (AID 720687)
Procedure, shortened: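 Cells (2,000/well in MEM with 10% FBS) attached overnight at 37 C, then were exposed to compound or DMSO for 1 hr at 37 C, 5% CO2. Fluorescence read at Ex/Em 405/460 nm, expressed as triamterene-equivalent signal.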

[16] = target: Glucocorticoid receptor (Homo sapiens) (UniProt P04150); assay: qHTS assay to identify small molecule agonists of the glucocorticoid receptor (GR) signaling pathway (AID 720691; active = well fitted activation curve with a large enough effect in the signal ratio in the repeat runs, not every such curve was filed as active; the % refers to the signal ratio)
Sequence of Glucocorticoid receptor (Homo sapiens) (P04150 whole entry, looked up): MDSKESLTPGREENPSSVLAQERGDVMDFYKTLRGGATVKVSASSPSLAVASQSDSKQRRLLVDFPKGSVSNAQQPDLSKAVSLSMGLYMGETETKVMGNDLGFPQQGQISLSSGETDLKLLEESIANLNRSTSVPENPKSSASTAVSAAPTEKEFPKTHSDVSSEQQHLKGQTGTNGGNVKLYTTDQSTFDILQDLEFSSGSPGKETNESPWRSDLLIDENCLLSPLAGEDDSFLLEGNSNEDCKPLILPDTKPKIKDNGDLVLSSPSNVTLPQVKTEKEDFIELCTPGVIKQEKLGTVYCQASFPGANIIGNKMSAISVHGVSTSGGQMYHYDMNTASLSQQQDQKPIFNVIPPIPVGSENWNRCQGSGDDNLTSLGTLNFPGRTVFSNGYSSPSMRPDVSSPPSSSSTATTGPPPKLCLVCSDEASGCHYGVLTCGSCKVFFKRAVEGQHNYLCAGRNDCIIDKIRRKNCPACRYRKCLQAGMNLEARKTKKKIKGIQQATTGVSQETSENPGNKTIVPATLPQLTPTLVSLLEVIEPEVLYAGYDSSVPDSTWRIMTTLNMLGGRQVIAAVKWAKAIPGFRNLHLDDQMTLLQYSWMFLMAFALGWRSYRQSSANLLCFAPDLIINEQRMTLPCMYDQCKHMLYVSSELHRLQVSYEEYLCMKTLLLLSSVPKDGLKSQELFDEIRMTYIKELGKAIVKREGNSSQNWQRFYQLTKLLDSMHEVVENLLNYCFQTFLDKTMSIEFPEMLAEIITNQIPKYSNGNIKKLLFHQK
Procedure, shortened: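 Reporter read-out: fluorescence intensity following 2 h room-temperature LiveBLAzer B/G FRET substrate loading. Prior step: GR-bla HeLa cells held 4 h, then treated 18 h at 37 C.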

[17] = target: Glucocorticoid receptor (Homo sapiens) (UniProt P04150); assay: qHTS assay to identify small molecule antagonists of the glucocorticoid receptor (GR) signaling pathway (AID 720692; active = well fitted inhibition curve with a large enough effect in the signal ratio in the repeat runs, not every such curve was filed as active; the % refers to the signal ratio; note: potency is the fitted concentration of half-maximal effect)
Procedure, shortened: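 Dexamethasone (5 nM final) stimulated a stably integrated GRE-beta-lactamase reporter in HeLa cells during 18 h co-incubation with compounds; signal was quantified as fluorescence intensity of B/G FRET substrate after 2 h.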

[18] = qHTS assay to test for compound auto fluorescence at 460 nm (blue) in HEK293 cell free culture (AID 720681)
Procedure, shortened: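 Test compounds were pinned into cell-free culture medium (DMEM with 10% FBS) and fluorescence was read directly at Ex/Em 405/460 nm. Signals were expressed as fluorescence equivalents of triamterene, with DMSO vehicle as control.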

[19] = qHTS assay for small molecule disruptors of the mitochondrial membrane potential (AID 720635)
Procedure, shortened: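 HepG2 cells (2,000/well) attached overnight at 37C, then took compound for 1 hr at 37C, 5% CO2. Mito-MPS dye was added for 30 min; fluorescence was read at 490/535 nm (monomers) and 540/590 nm (aggregates).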

Compound | Potency [1] | Potency [2] | Potency [3] | Potency [4] | outcome [5] | outcome [6] | Potency [7] | outcome [8] | outcome [9] | outcome [10] | outcome [11] | outcome [12] | Potency [13] | outcome [14] | Potency [15] | Potency [16] | Potency [17] | Potency [18] | Potency [19]
CCCCOC(=O)/C=C\C(=O)OCCCC | inactive | inactive | inactive | inactive | inactive | inactive | inactive | inactive | inactive | inactive | inactive | inactive | inactive | inactive | inactive | inactive | – | – | –
CC[C@@H]1C[C@H](N(Cc2cc(C(F)(F)F)cc(C(F)(F)F)c2)C(C)=O)c2cc(C(F)(F)F)ccc2N1C(=O)OC(C)C | inactive | inactive | inactive | inactive | inactive | inactive | inactive | inactive | inactive | inactive | inactive | inactive | inactive | inactive | inactive | inactive | inactive | – | –
COC(=O)C(C)=O | inactive | inactive | inactive | inactive | inactive | inactive | inactive | inactive | inactive | – | inactive | inactive | inactive | inactive | inactive | inactive | inactive | inactive | –
CN1CCC[C@@H]1c1cccnc1 | inactive | – | inactive | inactive | inactive | inactive | inactive | inactive | inactive | inactive | inactive | inactive | inactive | inactive | inactive | – | – | inactive | inactive
COc1ccc([C@@H]2Sc3ccccc3N(CCN(C)C)C(=O)[C@@H]2OC(C)=O)cc1 | inactive | – | inactive | inactive | inactive | inactive | inactive | inactive | – | – | inactive | inactive | inactive | inactive | inactive | inactive | – | – | inactive
CCCCOCCOCCOCCOCCO | inactive | inactive | inactive | inactive | inactive | inactive | inactive | inactive | inactive | inactive | inactive | inactive | – | inactive | inactive | – | – | inactive | –
CC(C)NCC(O)COc1ccc(CC(N)=O)cc1 (stereo not drawn) | inactive | inactive | inactive | inactive | inactive | inactive | inactive | inactive | – | inactive | inactive | inactive | – | – | inactive | – | – | inactive | –
C=C(C)C(=O)OCCN(C)C | inactive | inactive | inactive | – | inactive | inactive | inactive | inactive | inactive | inactive | inactive | inactive | inactive | inactive | inactive | – | – | inactive | –
Cc1ccc(C(N)=O)cc1N | inactive | inactive | inactive | inactive | inactive | inactive | inactive | inactive | – | inactive | inactive | inactive | – | inactive | inactive | inactive | inactive | – | –
CCOC(=O)[C@H](CCc1ccccc1)N[C@H]1CCc2ccccc2N(CC(=O)O)C1=O | inactive | inactive | inactive | inactive | inactive | inactive | – | inactive | inactive | inactive | inactive | inactive | inactive | inactive | – | – | – | – | –
CC(C)(C)c1cc(CO)cc(C(C)(C)C)c1O | inactive | inactive | inactive | inactive | inactive | – | inactive | inactive | inactive | inactive | inactive | inactive | inactive | inactive | inactive | inactive | 44.5 µM (active) | inactive | –
CC(C(=O)O)c1ccc(-c2ccccc2)c(F)c1 (stereo not drawn) | inactive | inactive | inactive | inactive | inactive | inactive | inactive | inactive | – | inactive | inactive | inactive | inactive | inactive | inactive | inactive | inactive | – | –
COC(=O)CSc1cc(N=c2sc(=O)n3n2CCCC3)c(F)cc1Cl | inactive | inactive | inactive | inactive | inactive | inactive | inactive | inactive | – | inactive | inactive | inactive | inactive | inactive | inactive | inactive | inactive | inactive | –
Cc1cc(C)c(S(=O)(=O)O)cc1N=Nc1cc(S(=O)(=O)O)c2ccccc2c1O | inactive | inactive | 48.6 µM (active) | inactive | inactive | inactive | inactive | inactive | inactive | – | inactive | inactive | inactive | inactive | inactive | – | – | inactive | –
CC(=O)SCc1ccco1 | inactive | inactive | inactive | inactive | inactive | inactive | inactive | inactive | – | inactive | inactive | inactive | inactive | – | inactive | inactive | inactive | inactive | –
CC(C)(C)c1cc(CCC(=O)OCC(COC(=O)CCc2cc(C(C)(C)C)c(O)c(C(C)(C)C)c2)(COC(=O)CCc2cc(C(C)(C)C)c(O)c(C(C)(C)C)c2)COC(=O)CCc2cc(C(C)(C)C)c(O)c(C(C)(C)C)c2)cc(C(C)(C)C)c1O | inactive | inactive | inactive | inactive | inactive | – | inactive | inactive | inactive | inactive | inactive | inactive | inactive | inactive | inactive | inactive | inactive | – | –
